# Many of the other results were omitted from the sample, so hits are more common in it than they were.
# nsP2pro inh: Primary qHTS for inhibitors of NSP2Pro chikungunya virus (CHIKV) | Polyprotein P1234 (Chikungunya virus (strain S27-African prototype)), Q8JUX6 | FRET peptide cleavage, nsP2pro, fluorescence 1 h | Potency, µM (top dose mostly 24.9 µM), for the others: top-dose activity change, negative = inhibition, actives largely listed as inhibitors | 31,000 compounds, 1.1% hits; also: nearly all actives have a fitted effect of over 60% in size
#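 FRET cleavage of 2.5 uM peptide 2 by 150 nM CHIKV protease domain at pH 8.0 (Tris, Tween 20). Compounds at 7 concentrations (up to 25 uM) preincubated 15 min. Fluorescence read after 1 h at room temperature.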
# CHIKV nsP2 cell: Secondary cell base assay for inhibitors of NSP2Pro Chikungunya virus (CHIKV); shares compounds with nsP2pro inh; cell-based CHIKV nsP2 protease reporter assay; 450 compounds, 10% hits; Potency, µM (doses to about 51.1 µM), without a hit: at the highest dose activity change, negative = inhibition, usual class: inhibitors; also: nearly all actives have a fitted effect of over 70% in size
# CHIKV NSP2 FL: Selectivity profile for inhibitors of NSP2Pro chikungunya virus (CHIKV): Full length NSP2 enzyme counterscreen (CHIKV-NSP2); shares compounds with nsP2pro inh; Full-length CHIKV NSP2 protease enzymatic counterscreen; Potency, µM (series often up to 50.7 µM), for the others: at the top dose activity change, negative = inhibition, most hits filed as inhibitors; 410 compounds, 39% hits; AID 1964101, 2024; also: nearly all actives have a fitted effect of over 65% in size
# Furin counterscr: Selectivity profile for inhibitors of NSP2Pro chikungunya virus (CHIKV): Human furin counterscreen; Potency, µM (top dose mostly 50.6 µM), for inactives: at the top dose activity change, negative = inhibition, usual class: inhibitors; Recombinant human furin enzymatic counterscreen, fluorogenic substrate; 410 compounds, 6% hits; AID 1964102, 2024; shares compounds with nsP2pro inh
# NS23 peptide cs: Selectivity profile for inhibitors of NSP2Pro chikungunya virus (CHIKV): Endogenous NS2/3 peptide Counterscreen. Potency, µM (top dose mostly 51 µM), for the others: at the top dose activity change, negative = inhibition, actives largely listed as inhibitors. AID 1964103, 2024. Purified CHIKV nsP2 protease, endogenous NS2/3 peptide cleavage. 410 compounds, 34% hits. shares compounds with nsP2pro inh; also: nearly all actives have a fitted effect of over 55% in size
# Papain cs: Selectivity profile for inhibitors of NSP2Pro chikungunya virus (CHIKV): Papain Counterscreen; shares compounds with nsP2pro inh; purified papain protease activity, enzymatic inhibition; Potency, µM (titrated, usually from 51 µM), without a hit: at the highest dose activity change, negative = inhibition, hits mostly inhibitors; 410 compounds, 5% hits; AID 1964104, 2024
# nsP2pro conf qHTS: Confirmatory qHTS for inhibitors of NSP2Pro chikungunya virus (CHIKV) | Potency, µM (highest dose often 25.5 µM), for inactives: top-dose activity change, negative = inhibition, most hits filed as inhibitors | AID 1964105, 2024 | shares compounds with nsP2pro inh | 410 compounds, 43% hits | CHIKV nsP2 protease enzymatic activity, qHTS; also: nearly all actives have a fitted effect of over 75% in size
# HCV NS3 counter: Selectivity profile for inhibitors of NSP2Pro chikungunya virus (CHIKV): NS34A-HCV Counterscreen. shares compounds with nsP2pro inh. HCV NS3/4A protease biochemical counterscreen. Potency, µM (highest dose often 50.9 µM), actives largely listed as inhibitors. 410 compounds, 20% hits; also: nearly all actives have a fitted effect of over 55% in size
# Active calls of the source: *; i = inactive; u = inconclusive; x = not tested or not shown; ! = not active in a repeat; [ ] = remark or other dose. Calls follow the shape of the full dose curve. % is scaled to controls: 0 for no effect and ±100 for the full control effect; potency is read from the fitted curve at half-maximal effect.
SMILES,nsP2pro inh,others
CC(C)CC(=O)N1CC[C@@H]2COCCN(C)[C@@H]2C1,-19%,
Cc1cnc(N2CC[C@](C)(O)[C@@H](O)C2)nc1N(C)C,i,
COc1ccc(CN2COc3ccc4c(oc(=O)c5ccccc54)c3C2)cc1OC,-28%,
Cc1ccc(C2=NC3(CCN(C(=O)c4cnccn4)CC3)ON2)cc1,-7%,
CCCS(=O)(=O)Nc1ccc2n(c1=O)C[C@H]1C[C@@H]2CN(C(=O)c2ccc(-c3ccccc3)cc2)C1,u,CHIKV nsP2 cell=-2%;CHIKV NSP2 FL=u;Furin counterscr=-8%;NS23 peptide cs=u;Papain cs=-8%;nsP2pro conf qHTS=-4%;HCV NS3 counter=u
NC(=O)CC[C@H](NC(=O)Cc1ccccc1)C(=O)O,-20%,
O=C(O)c1cccc(-c2noc(-c3ccccc3F)n2)c1,1%,
COc1ccc(-n2nc(C)c([C@@H]3C=C[C@@H](NC(=S)NCC(C)C)C3)c2C)cc1,44%[39.2 µM],
O=S(=O)(Nc1cccn2nc(C3CC3)nc12)c1cccnc1,u,CHIKV nsP2 cell=-16%
NC(Cc1c[nH]c2ccc(O)cc12)C(=O)O (stereo not given),u,CHIKV nsP2 cell=8%;CHIKV NSP2 FL=6%;Furin counterscr=-11%;NS23 peptide cs=-19%;Papain cs=-8%;nsP2pro conf qHTS=-26%;HCV NS3 counter=i
CC12CCC(O)CC1=CCC1C2CCC2(C)C(n3cnc4ccccc43)=CCC12 (stereo not given),-7%,
Cc1ccc(S(=O)(=O)N2CCC(Oc3ncccc3C(=O)N(C)C)C2)cc1C (stereo not given),3%,
CCCCCCCCCCCCCCCC(=O)O,-15%,
Cn1cc(C(=O)N2C[C@@H](C(=O)O)[C@H](c3cccc(F)c3)C2)c(=O)[nH]c1=O,1%,
O=C(Nc1ccccc1)c1cnc(N2CCCCC2)c2ccccc12,13%,
COCC(=O)N[C@H]1C[C@H]2C(=O)NC[C@@H](CCC(=O)N3CCN(c4ccccc4)CC3)N2C1,3%,
CNC1CCN(C(Cc2cccc(-c3ccncc3)c2)C(=O)c2sc3c(F)ccc(F)c3c2Cl)CC1 (stereo not given),x,CHIKV nsP2 cell=u;CHIKV NSP2 FL=u;Furin counterscr=-11%;NS23 peptide cs=-23%;Papain cs=-8%;nsP2pro conf qHTS=34%;HCV NS3 counter=i
COC(=O)c1ccc(O)c2ncc(-c3ccc(C(=O)N4CCNCC4)cc3)cc12,i,
O=[S+]([O-])(Nc1ccccc1F)c1cccc(NC/C=C/c2ccccc2)c1,3%,
CCNc1ncnc2ccc(-c3ccc4c(c3)OCO4)cc12,i,
c1c(C2CC2)nnn1C1CNC1,8.9µM*,CHIKV nsP2 cell=15%;CHIKV NSP2 FL=-18%;Furin counterscr=-25%;NS23 peptide cs=u;Papain cs=-1%;nsP2pro conf qHTS=u;HCV NS3 counter=u
CCCCCC(=O)N1CC[C@@H](CC(=O)N(C)CC#N)[C@@H](CC)C1,-6%[39.2 µM],
CCCCCCCCCC(=O)OCCN1CCN(CC/C=C2/c3ccccc3Sc3ccc(Cl)cc32)CC1,-6%,
O=C1COC[C@H]([C@H](O)c2ccc(NC(=O)C3CCCC3)cc2)N1,2%[39.2 µM],
O=C(OCC#CCSc1nnc(-c2cccc3ccccc23)o1)c1cc(F)c(F)c(F)c1,2%,
SMILES,nsP2pro inh,others
C[C@H](NC(=O)Cc1cc(F)cc(F)c1)C(=O)N[C@@H]1N=C(c2ccccc2)c2ccccc2N(C)C1=O,4%,
CNC(=O)[C@@H]1C[C@@H](n2cc(CNC(=O)Nc3ccc(Cl)cc3C)nn2)CN1,i,
CC1(C(=O)Nc2ccccc2)CCc2cnc(N3CCOCC3)nc21 (stereo not given),-7%[39.2 µM],
COC1OC(O)C2(CCC3(O2)C(C)CC2OC(=O)C4(C)CCCC3(C)C24)C1O (stereo not given),-4%,
COc1ccccc1NC(=O)N1CCN2C(=O)NC[C@H]2C1,-2%[39.2 µM],
O=C(O)C(=O)CBr,-22%,
Cc1cccc(NC(=O)CSc2nc3ccccc3nc2N2CCC(C)CC2)c1,-15%,
CCOC(=O)NCCCC(=O)NCCc1ccccc1,-5%,
Nc1nc(CCC(=O)N[C@@H]2[C@@H](Cc3ccccc3)[C@H]3OCC[C@@H]23)cs1,-1%,
Cc1ccc(S(=O)(=O)Nc2cc(Cl)c(O)c3ccccc23)c(C)c1,2.5µM*,CHIKV nsP2 cell=6.5µM*;CHIKV NSP2 FL=7.3µM*;Furin counterscr=-15%;NS23 peptide cs=1.8µM*;Papain cs=-10%;nsP2pro conf qHTS=2.2µM*;HCV NS3 counter=u
Cc1cccc(C)c1SC1=NS(=O)(=O)c2ccccc21,5%,
O=C(O)c1ccc(-n2cccc2/C=C2\SC(=O)N(Cc3ccc(Br)cc3)C2=O)cc1,i,

# Compound activity from PubChem BioAssay.
